Compound activity as filed in PubChem.
SENP6 block – SENP6 protease inhibitors, primary screen, biochemical, luminescence, uHTS; actives 1.8% (n = 330,000); Sentrin-specific protease 6 (Homo sapiens), Q9GZR1; inhibition, % at 10 µM; Recombinant SENP6 catalytic domain, aminoluciferin luminescence;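 active = inhibition above about 50% at the single tested dose, limit read from the data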;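 also: plate controls were DMSO wells with enzyme for no effect and DMSO wells lacking enzyme for full effect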
Target sequence (Q9GZR1 628-1112 limits assumed): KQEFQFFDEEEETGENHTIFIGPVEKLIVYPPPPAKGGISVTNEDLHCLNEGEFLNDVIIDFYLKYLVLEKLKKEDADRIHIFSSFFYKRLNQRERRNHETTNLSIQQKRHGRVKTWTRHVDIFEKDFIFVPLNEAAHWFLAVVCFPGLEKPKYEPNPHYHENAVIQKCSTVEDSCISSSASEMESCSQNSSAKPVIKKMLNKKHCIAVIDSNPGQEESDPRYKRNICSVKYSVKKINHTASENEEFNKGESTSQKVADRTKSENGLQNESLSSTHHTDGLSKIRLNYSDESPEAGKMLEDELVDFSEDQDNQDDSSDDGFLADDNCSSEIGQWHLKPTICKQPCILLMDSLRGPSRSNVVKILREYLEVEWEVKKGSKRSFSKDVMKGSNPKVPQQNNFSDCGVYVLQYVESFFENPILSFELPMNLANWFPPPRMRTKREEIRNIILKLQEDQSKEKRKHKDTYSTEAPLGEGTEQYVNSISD
PPC-1+TRAIL kill – compounds killing PPC-1 cancer cells with TRAIL present, primary screen, TRAIL potentiator project, ATPLite luminescence, uHTS; cell killing (% activity), % at 4 µM or 5 µM; PPC-1 cells + TRAIL, ATPLite viability luminescence; actives 0.41% (n = 220,000);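 active = cell killing above 50% in the first pass at 4 µM, then a duplicate retest at 5 µM averaging 50% or more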;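 also: plate controls were cells with TRAIL plus DMSO for no effect and medium-only wells lacking cells for full effect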
TRAIL sens C8 – viability loss with TRAIL in NB7+C8 cells, primary screen, TRAIL sensitizer project, cell-based, ATPlite luminescence | inhibition (viability loss, TRAIL sensitization), % at 10 µM | actives 1% (n = 360,000) | AID 624354, 2012;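 active = compounds causing at least 50% loss of cell viability in the single-dose screen, relative to plate controls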
SENP7 inh – SENP7 protease inhibitors, primary screen, biochemical, luminescence, uHTS; recombinant SENP7, Z-RLRGG-aminoluciferin luminescence, 40 min; inhibition, % at 5 µM; actives 1.5% (n = 330,000); AID 434973, 2010;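 active = inhibition above about 50% at the single test dose, limit read from the data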;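 also: plate controls were DMSO with enzyme for no effect and no enzyme buffer wells for full effect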
SENP8 block-1 – SENP8 protease inhibitors, primary screen, biochemical, luminescence; purified SENP8, Z-RLRGG-aminoluciferin cleavage; Sentrin-specific protease 8 (Homo sapiens), Q96LD8; actives 1.2% (n = 330,000); inhibition, % at 10 µM; in the data active = inhibition above about 50%
SENP8 block-2 – human SENP8 protease inhibitors, primary screen, biochemical, fluorescence, Nedd8 protein substrate, uHTS | Sentrin-specific protease 8 (Homo sapiens), Q96LD8 | recombinant SENP8 | inhibition, % at 20 µM | actives 0.64% (n = 360,000); in the data active = inhibition mostly above about 40%, no sharp cut-off; inactive = mostly below about 27%
* = called active by the depositor. Rows were chosen to be rich in hits. Some 3% of all compounds tested hit in one or more screens of this group.

For CCc1ccc2[nH]c(O)c(N=NC3=NC(=O)CS3)c2c1 the results were SENP6 block -16.1, PPC-1+TRAIL kill 6.5, TRAIL sens C8 -7.0, SENP7 inh -2.3, SENP8 block-1 -1.7 and SENP8 block-2 27.1*.
For COc1cccc(/C=C2\SC(=S)N(CCCC(=O)N(CCO)c3ccccc3)C2=O)c1 the results were SENP6 block 9.6, TRAIL sens C8 60.8*, SENP7 inh -2.0, SENP8 block-1 -5.3 and SENP8 block-2 24.4.
For COc1ccccc1NC(CC(=O)c1ccccc1)C(=O)OCC(=O)c1ccc(C)c(C)c1 (stereo not given) the results were SENP6 block 12.5, PPC-1+TRAIL kill 28.7, TRAIL sens C8 58.0*, SENP7 inh 1.7, SENP8 block-1 -10.1 and SENP8 block-2 25.6.
For COc1cc(/C=N/NC(=O)c2ccccc2)ccc1O the results were SENP6 block -15.2, PPC-1+TRAIL kill 32.4, TRAIL sens C8 6.0, SENP7 inh -13.5, SENP8 block-1 -18.7 and SENP8 block-2 -31.5.
`O=[N+]([O-])c1cc(CN2CCN(c3ccccc3)CC2)c(O)c2ncccc12` gave SENP6 block 19.3, PPC-1+TRAIL kill 23.8, TRAIL sens C8 39.8, SENP7 inh 9.4, SENP8 block-1 2.4 and SENP8 block-2 48.0*.
For CC(=O)C(C(C)=O)C1(O)C(=O)c2ccccc2C1=O the results were SENP6 block 40.3, PPC-1+TRAIL kill 24.3, TRAIL sens C8 -5.5, SENP7 inh 17.6, SENP8 block-1 -15.3 and SENP8 block-2 60.6*.
For CC(Sc1n[nH]c(-c2cccs2)n1)C(=O)Nc1ccc(C(N)=O)cc1 (stereo not given) the results were SENP6 block 14.2, TRAIL sens C8 2.3, SENP7 inh 4.6, SENP8 block-1 6.1 and SENP8 block-2 -26.5.
Screening N/C(=N\OC(=O)c1ccc(Cl)c([N+](=O)[O-])c1)c1ccccn1 returned SENP6 block -22.7, PPC-1+TRAIL kill 17.2, TRAIL sens C8 8.8, SENP7 inh 39.0, SENP8 block-1 7.2 and SENP8 block-2 15.9.
For O=C(COC(=O)c1cccnc1Cl)NCCC1=CCCCC1 the results were SENP6 block -20.8, PPC-1+TRAIL kill 1.8, TRAIL sens C8 1.2, SENP7 inh -2.5, SENP8 block-1 -9.2 and SENP8 block-2 -5.6.
For COc1ccccc1C(=O)Nc1nc2cc3c(cc2s1)OCO3 the results were SENP6 block 48.4, PPC-1+TRAIL kill 26.9, TRAIL sens C8 22.3, SENP7 inh 78.6*, SENP8 block-1 19.8 and SENP8 block-2 -462.2.
`CCOC(=O)c1c(C)[nH]c(N=Nc2ccccc2)c1C` gave SENP6 block 14.5, PPC-1+TRAIL kill 3.5, TRAIL sens C8 -14.6, SENP7 inh 9.1, SENP8 block-1 11.3 and SENP8 block-2 44.2*.
Screening Cc1cccc(N/N=C/c2ccc(O)c(O)c2O)c1 returned SENP6 block 10.5, PPC-1+TRAIL kill 5.4, TRAIL sens C8 -3.0, SENP7 inh 8.1, SENP8 block-1 27.8 and SENP8 block-2 67.0*.
`C#CCSc1nnc(-c2ccc(C)cc2)o1` gave SENP6 block 27.9, PPC-1+TRAIL kill 17.2, TRAIL sens C8 90.1*, SENP7 inh 19.2, SENP8 block-1 -2.7 and SENP8 block-2 28.8.
For COc1cccc(CN(C)C(=O)CCN(c2ccccc2)S(=O)(=O)c2ccc(C)cc2)c1OC the results were SENP6 block -3.2, TRAIL sens C8 -11.4, SENP7 inh -7.5, SENP8 block-1 9.2 and SENP8 block-2 10.3.
`NS(=O)(=O)c1ccc(N/C=C/C(=O)c2ccc(Br)cc2)cc1` gave SENP6 block -5.8, PPC-1+TRAIL kill -1.2, TRAIL sens C8 9.7, SENP7 inh 3.3, SENP8 block-1 -0.4 and SENP8 block-2 -284.6.
`CC(OC(=O)c1cc(O)c2ccccc2c1O)C(=O)Nc1ccc(C(N)=O)cc1` (stereo not given) gave SENP6 block 37.1, TRAIL sens C8 57.4*, SENP7 inh 7.1, SENP8 block-1 17.4 and SENP8 block-2 -345.4.
For COc1ccc(-c2cn3cccc(C)c3n2)cc1Br the results were SENP6 block -8.5, PPC-1+TRAIL kill 28.3, TRAIL sens C8 22.5, SENP7 inh 68.3*, SENP8 block-1 58.8* and SENP8 block-2 -59.5.
For C/C=C(\C)C(=O)OC1[C@H](OC(C)=O)C2(CO)C(CC1(C)C)C1=CCC3C4(C)CCC(O[C@@H]5O[C@H](C(=O)O)[C@@H](O[C@@H]6O[C@H](CO)[C@@H](O)[C@H](O)[C@H]6O)[C@H](O)[C@H]5O[C@H]5O[C@H](CO)[C@@H](O)[C@H](O)[C@H]5O)[C@](C)(CO)C4CCC3(C)[C@]1(C)C[C@H]2O (stereo not given in full) the results were TRAIL sens C8 89.0* and SENP8 block-2 17.1.
COCCN(CCOC)Cc1cc(=O)oc2ccccc12 was read as TRAIL sens C8 -1.3 and SENP8 block-2 3.2.
For CCc1ccc2c(c1)c(N=NC1=NC(=O)CS1)c(O)n2CC the results were SENP6 block -32.1, PPC-1+TRAIL kill 16.6, TRAIL sens C8 -0.4, SENP7 inh -0.1, SENP8 block-1 -7.5 and SENP8 block-2 41.7*.
`C=CCn1c(C)cc(C2=NNC(=NC(C)(C)C)SC2)c1C` gave SENP6 block 82.8*, PPC-1+TRAIL kill 49.0, TRAIL sens C8 70.3*, SENP7 inh 9.3, SENP8 block-1 51.0* and SENP8 block-2 -3.5.
CN1C(=O)CC2(C)C1=CCc1scnc12 (stereo not given) was read as TRAIL sens C8 -17.8 and SENP8 block-2 6.0.
`Cc1ccsc1/C=N\NC(=O)c1cc(C(C)(C)C)[nH]n1` gave SENP6 block -16.8, PPC-1+TRAIL kill 32.9, TRAIL sens C8 7.0, SENP7 inh -12.7, SENP8 block-1 -24.7 and SENP8 block-2 7.1.
Screening Cc1cc(C(=O)Cn2nnc3ccccc3c2=O)c(C)n1Cc1cccs1 returned SENP6 block -32.7, PPC-1+TRAIL kill 43.8, TRAIL sens C8 58.1*, SENP7 inh 2.6, SENP8 block-1 -3.2 and SENP8 block-2 11.9.
Cc1ccn2cc(C(=O)Nc3ccc4c(c3)OCCO4)nc2c1 was read as SENP6 block -2.7, PPC-1+TRAIL kill 42.9, TRAIL sens C8 62.1*, SENP7 inh 5.6, SENP8 block-1 4.6 and SENP8 block-2 -3.1.
For Cc1cc(C(=O)CSc2nc(N)cc(=O)[nH]2)c(C)n1CC1CCCO1 (stereo not given) the results were SENP6 block -3.7, TRAIL sens C8 3.9, SENP7 inh -1.8, SENP8 block-1 -10.4 and SENP8 block-2 -1.4.
`Cc1nn(-c2ccc(N3CCOCC3)nn2)c(C)c1CCC(=O)N1CCN(C)CC1` gave SENP6 block 5.9, TRAIL sens C8 2.7, SENP7 inh 3.9, SENP8 block-1 9.0 and SENP8 block-2 4.2.
`COc1ccc(/C(C#N)=C/c2ccccn2)cc1` gave SENP6 block 63.8*, PPC-1+TRAIL kill 11.0, TRAIL sens C8 16.1, SENP7 inh 6.1, SENP8 block-1 53.8* and SENP8 block-2 -281.0.
Screening Nc1ccc(-c2nc3ccc(C(=O)O)cc3s2)cc1 returned PPC-1+TRAIL kill 30.8, TRAIL sens C8 70.0* and SENP8 block-2 -406.8.
